Compounds with a hit are over-represented: about 3.7% of the library has one in this group of screens.
BoNT-A LC inh2 = inhibitors of Botulinum neurotoxin A light chain protease. AID 588499. inhibition, % at 10 µM. 360,000 tested, 0.17% active. multiplex microsphere protease substrate cleavage, flow cytometry
Anthrax LF prot = inhibitors of Bacillus anthracis lethal factor protease; inhibition, % at 10 µM; P15917; multiplex microsphere protease cleavage assay, LF; 360,000 tested, 0.12% active
Target sequence (P15917 whole entry, looked up): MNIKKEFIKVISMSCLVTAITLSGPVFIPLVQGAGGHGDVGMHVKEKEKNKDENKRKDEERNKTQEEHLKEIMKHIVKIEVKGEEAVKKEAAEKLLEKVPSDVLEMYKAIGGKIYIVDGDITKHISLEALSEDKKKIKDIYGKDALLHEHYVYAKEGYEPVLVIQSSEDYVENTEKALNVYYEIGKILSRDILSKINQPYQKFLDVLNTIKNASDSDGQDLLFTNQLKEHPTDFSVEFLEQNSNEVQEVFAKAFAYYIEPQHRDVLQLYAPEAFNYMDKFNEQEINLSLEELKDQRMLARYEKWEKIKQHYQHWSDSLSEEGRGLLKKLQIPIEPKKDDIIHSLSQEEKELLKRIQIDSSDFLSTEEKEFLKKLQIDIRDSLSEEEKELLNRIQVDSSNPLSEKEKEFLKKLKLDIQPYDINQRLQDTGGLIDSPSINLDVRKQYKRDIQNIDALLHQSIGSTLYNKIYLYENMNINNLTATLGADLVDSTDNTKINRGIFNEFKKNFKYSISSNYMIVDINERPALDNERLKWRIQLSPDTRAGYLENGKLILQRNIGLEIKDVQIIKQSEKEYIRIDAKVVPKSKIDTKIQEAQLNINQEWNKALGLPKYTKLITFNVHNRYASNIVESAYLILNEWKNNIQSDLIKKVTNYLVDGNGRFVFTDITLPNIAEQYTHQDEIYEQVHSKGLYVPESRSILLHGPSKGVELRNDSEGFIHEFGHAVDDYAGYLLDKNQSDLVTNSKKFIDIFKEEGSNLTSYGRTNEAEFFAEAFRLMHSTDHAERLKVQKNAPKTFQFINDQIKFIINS
BJeLR lethal = kills HRASV12-expressing BJeLR cells; BJeLR (HRASV12) viability, CellTiter-Glo ATP luminescence, 48 h; inhibition, % (concentration not given with the values); 300,000 tested, 0.17% active; AID 1554; in the data active = inhibition above about 50%; inconclusive = no clear call, values can overlap the other calls
BoNT F protease = BoNT F light chain protease inhibition; Multiplex microsphere protease cleavage assay, flow cytometry; inhibition, % at 10 µM; 360,000 tested, 0.22% active; AID 588497; in the data active = inhibition above about 35%, passing the limit was not always enough; inconclusive = no clear call, values can overlap the other calls
BH1578 lux ind = quorum light induction in luxS cqsA deficient V. cholerae. V. cholerae BH1578 lux reporter, luminescence, 6 h. activation, % at 18.7 µM. 350,000 tested, 0.16% active; in the data active = activation mostly above about 9.7%, no sharp cut-off; inconclusive = no clear call, values can overlap the other calls; inactive = mostly below about 3.7%
Bead autofluor = compound fluorescence in toxin protease inhibitor counterscreen | compound autofluorescence counterscreen, microsphere flow cytometry; active compounds read high | fluorescence intensity (no concentration beside the values) | 360,000 tested, 3.1% active; in the data active = fluorescence intensity above about 16000; inconclusive = no clear call, values can overlap the other calls
Each line names hits and unclear results; the compound was inactive in the other large screens. Cut-off read from the data, not from the text of the source, unless noted: active = inhibition above about 30%; inconclusive = no clear call, values can overlap the other calls; inactive = below that.

COc1ccc2c(c1)SCC(=O)N2C	Bead autofluor 21232
CC(C)C(NC(=O)OCc1ccccc1)C(=O)NC(Cc1c[nH]c2ccccc12)C(=O)O (stereo not given)	none (no result: BJeLR lethal, BH1578 lux ind)
Cc1cccc(NC(=O)c2sc3nc(-c4ccc(F)cc4)cn3c2C)n1	BoNT-A LC inh2 inconclusive, Bead autofluor 19776
OCCNc1ncnc2c1ncn2[C@H]1CN(C2CCCC2)C[C@@H](CO)O1	none (no result: BJeLR lethal)
COc1cc(OC)c(C(=O)Nc2cc(Cl)ccc2-n2cncn2)cc1OC	Bead autofluor inconclusive
CCCOC(=S)N/C(=N\S(=O)(=O)c1ccccc1)c1ccccc1	Bead autofluor 23253
O=C(C[C@H]1C(=O)N(C2CCCCC2)C[C@@H]1c1ccccc1)Nc1ccc(Br)cc1	none (no result: BJeLR lethal)
O=C1NC[C@@H](CCCCN2C[C@H](Cc3ccc(O)cc3)N(Cc3ccccc3)C(=O)C2=O)N(CC2CCCCC2)C1=O	none (no result: BJeLR lethal, BH1578 lux ind)
CNC(=S)N1CCC(C(=O)c2ccc(Cl)cc2)CC1	none (no result: BJeLR lethal)
CC(=O)N1CCN(C(=O)COc2ccc(N(C)S(=O)(=O)c3cccs3)cc2)CC1	none
CCOC(=O)[C@]12CCCC=C1N(Cc1ccco1)C(=O)[C@H](CC(=O)NCc1cccs1)C2	none (no result: BJeLR lethal, BH1578 lux ind)
O=C(CN1C(=O)c2ccccc2C1=O)Nc1sc2c(c1C(=O)NCC1CCCO1)CCC2 (stereo not given)	Bead autofluor 22614
COc1ccc(CCNC(=O)CSc2nnc(Cn3c(=O)sc4ccccc43)n2C)cc1OC	BoNT-A LC inh2 inconclusive, Bead autofluor 24341 (no result: BJeLR lethal)
COc1ccc(N(CC(=O)NCCC2=CCCCC2)S(C)(=O)=O)cc1OC	Bead autofluor 22438
Cc1ccc(-c2nnn(CC(=O)N(Cc3ccco3)C(C(=O)NC(C)(C)C)c3cccs3)n2)o1 (stereo not given)	Bead autofluor 22756
CC(=O)c1cccc(NC(=O)c2csc(-n3nc(C)cc3C(F)(F)F)n2)c1	BoNT-A LC inh2 inconclusive, Bead autofluor 22022
CCOC(=O)C1(C)CCN1C(=O)c1cccc(Cl)c1 (stereo not given)	none (no result: BJeLR lethal)
CC1(C(=O)NS(=O)(=O)c2ccc(F)cc2F)CCN1C(=O)C1(c2ccc(Cl)cc2)CCC1 (stereo not given)	none (no result: BJeLR lethal)
CCN(CC)Cc1c(O)ccc2occ(C(=O)c3ccccc3)c12	BoNT F protease inconclusive
Cn1c(-c2ccccc2)c(C=O)c2ccccc21	none
COCc1nnc(NC(=O)c2cc(Cl)ccc2OC)s1	Bead autofluor 23665
CCN(C(=O)COC(=O)c1cc(-c2ccccc2)nc2ccc(Br)cc12)C1CCS(=O)(=O)C1 (stereo not given)	none
Cc1nc(NC(=O)c2cc3c(s2)CCCCC3)sc1C(=O)N(C)C	none
CC(C)C(NC(=O)/C=C/c1ccc(F)cc1)C(C)C	BH1578 lux ind active
CCOC(=O)c1ccccc1Nc1cn(C(C)=O)c2ccccc12	none
COc1cc(NC(=O)Nc2nnc([C@H]3C[C@H](O)[C@@H](CO)O3)s2)cc(OC)c1OC	none (no result: BJeLR lethal)
O=C(Nc1cccc2c1CCCC2)c1ccco1	Bead autofluor 20290
COC(=O)c1ccc(CSc2nc3scc(-c4cccs4)c3c(=O)[nH]2)o1	BoNT-A LC inh2 inconclusive, Bead autofluor 20323
Cc1cccc(C(=O)OCC(=O)Nc2c(C)nn(-c3ccccc3)c2C)c1O	Bead autofluor inconclusive
CC1(c2nc3ccccc3[nH]2)CCC(=O)N1Cc1cccs1 (stereo not given)	none (no result: BJeLR lethal, BH1578 lux ind)
CCN(CC)c1ccc(NC(=O)c2ccco2)cc1	BoNT-A LC inh2 inconclusive, Bead autofluor 20274
CCOC(=O)c1ccc(S(=O)(=O)N2CCN(S(=O)(=O)CC)CC2)cc1	none
CC(=O)Nc1ccc(C(=O)NNC(=O)CCc2ccccc2)cc1	Bead autofluor 23567
CC1=C(C(=O)N2CCOCC2)CC(CC(=O)NCC2CCCCC2)C(=O)N1Cc1ccccc1 (stereo not given)	none (no result: BJeLR lethal)
O=C(c1ccc(Br)cc1)c1cc(-c2ccccn2)c(N2CCOCC2)s1	BoNT-A LC inh2 inconclusive, Bead autofluor 19199
C=CC[C@@H](CC(=O)N(CCO)Cc1ccccc1)C(=O)NC[C@H](OC(=O)[C@@H](CC=C)Cc1ccc(F)cc1)c1ccccc1	none (no result: BJeLR lethal)
COc1ccccc1C/C(N)=N/OC(=O)COc1cccc2ccccc12	Bead autofluor 21885
COc1ccccc1OCC(=O)OCC(=O)NCCN1C(=O)CSC1=O	none
COc1ccc2c(c1)Cc1sc(NC(=O)c3cccs3)nc1-2	Bead autofluor 18806
Cc1ccc(/C=N/NC(=S)NCCc2ccccc2)s1	none
CCC(CO)NC(=O)c1cc2c(s1)CCC2 (stereo not given)	none (no result: BH1578 lux ind)
COc1ccc(-c2nnc3sc(COc4ccccc4)nn23)cc1	Bead autofluor 20311
COC(=O)c1ccc(NC(=O)CSCc2ccc(C)cc2)cc1	Bead autofluor 22818
O=S1(=O)c2ccc(Br)cc2N2CC[C@H](C2)N1Cc1ccc(Cl)cc1	none (no result: BJeLR lethal)
Brc1cccc(-c2nnc3sc(CN4CCC5(CC4)OCCO5)cn23)c1	Bead autofluor 24422
CC(C)=NNc1cnnc2ccc([N+](=O)[O-])cc12	none (no result: BJeLR lethal, BH1578 lux ind)
O=C(CCc1ccc(S(=O)(=O)N2CCOCC2)cc1)Nc1nc(COc2ccccc2)cs1	Bead autofluor 22376
N#Cc1nc(Cc2cccc3ccccc23)oc1NCC1CCCO1 (stereo not given)	Bead autofluor 21943
CCOC(=O)N1CCN(C(=O)c2cccc(-n3c(=S)[nH]c4cc(Cl)ccc4c3=O)c2)CC1	Bead autofluor 20777
CC(C)NC(=O)C1CCCN(S(=O)(=O)c2ccc(-n3cnnn3)cc2)C1 (stereo not given)	Bead autofluor 16890
O=C(O)c1ccc(S(=O)(=O)Nc2ccc3c(c2)OCCO3)cc1	Anthrax LF prot 31, BoNT F protease inconclusive
Cc1cc(C)c2nc(C)cc(N/N=C/c3ccc(O)cc3)c2c1	BJeLR lethal 51
CCOc1ccc(C2C(C#N)=C(N)Oc3c2c(=O)oc2ccccc32)cc1 (stereo not given)	BoNT-A LC inh2 inconclusive, Bead autofluor 24671
CC1=C(C(=O)N(C(C)C)C(C)C)CC(CC(=O)NCCCCc2ccccc2)C(=O)N1Cc1ccc(C(C)(C)C)cc1 (stereo not given)	none (no result: BJeLR lethal, BH1578 lux ind)
CCCCC[C@H](C)N1C[C@@H](COCc2ccccc2)Oc2cc(N3CCC[C@@H]3COC)ccc2S1(=O)=O	none (no result: BJeLR lethal, BH1578 lux ind)
Cc1c(C(=O)NCc2ccccn2)sc2nc(-c3ccccc3)cn12	none
CCCCCC(=O)Nc1ccc(N2CCN(CC)CC2)c(Cl)c1	Bead autofluor 23051
CC1=C(C(=O)Nc2ccccc2C)C2(CCCC2)C(C(N)=O)C(=O)N1 (stereo not given)	Bead autofluor 19911
CSCCC1NC(=O)C(C(C)=NNC(N)=O)=C1O (stereo not given)	none (no result: BJeLR lethal)
Cc1ccc(CNC(=O)c2ccc(S(=O)(=O)N3CCCC3)cc2)cc1	none (no result: BJeLR lethal)
O=C(NCCc1ccccc1)C(c1ccccc1)N(C(=O)c1csnn1)C1CC1 (stereo not given)	none
CN(C)CCNc1oc(-c2cccc(Cl)c2)nc1C#N	Bead autofluor 20990
CCCCN(C)C1=CC2=CC(=C(C#N)C#N)CCC2CC1 (stereo not given)	Anthrax LF prot 38.5, BoNT F protease 108.7, Bead autofluor 49793
COc1cccc(C(O)c2nc(-c3cccc(CO)c3)cs2)c1 (stereo not given)	none (no result: BJeLR lethal)
CC(C)CCN1C(N(C)C)=NC[C@@H]1C	BH1578 lux ind 26 (no result: BJeLR lethal)
CCOc1ccccc1NC(=O)COc1ccc2c(c1)OCO2	none

Compound activity (PubChem BioAssay)
